# Test results taken from PubChem BioAssay.
# Values joined by “and” are separate entries in the source; they are usually repeats but may differ in a detail not shown here. Identical values can stand only once. Active and inactive are the calls of the source. Unless noted, no rule for the calls is given here.
# Assays:
# [1] = test system: Aerobactin synthetase IucA (Klebsiella pneumoniae); assay: inhibition of K. pneumoniae IucA enzyme – biochemical, Tocris library, absorbance (AID 1345561); conditions: purified IucA enzyme assay, absorbance (OD) read-out; stronger effect = lower value;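 tested at 8 µM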;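 also: 100% = enzyme without compound and 0% = no enzyme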
# [2] = viability loss with induced miR-34 in A549 – imaging, A549 dox-inducible miR-34, nuclei and caspase counts, primary screen (AID 1347080;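 active = compounds whose cell count with miR-34 switched on is under 0.7 times the count with it off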); conditions: A549 miR-34 inducible, Hoechst nuclei count, 48 h
# [3] = blockers of cellular phospholipid synthesis – cell-based, LOPAC library, screen 4, primary screen (AID 1347384); conditions: animal cells, phospholipid biosynthesis inhibition screen; at 10 µM
# [4] = galactose survival enhancers in mitochondrial complex I cybrids – cell-based, galactose medium, ATP luminescence, primary screen (AID 1645843;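 active = z-score of at least 1.8 in each of two replicates, scored against plate mean and spread of sample wells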;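 also: positive z means more ATP and so rescue of galactose-driven cybrid death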); conditions: complex I mutant cybrid cells, 72 h, stronger effect = higher value
# [5] = chitosan synthesis blockers in C. neoformans – flow cytometry, Cibacron Brilliant Red staining (AID 1347148); conditions: Cryptococcus neoformans chitosan, stronger effect = lower value; at 10 µM unless noted;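 also: compound exposure lasted three days at 37 degrees C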
# [6] = compounds altering circadian rhythm period length – cell-based, LOPAC library, luminescence reporter (AID 2774); conditions: circadian reporter cells, at 7 µM, actives lie on both sides;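 also: values are relative to mean of DMSO wells on each plate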
# [7] = test system: Hepatitis C virus NS3 helicase; assay: blockers of NS3h binding to ssDNA – biochemical, fluorescence polarization, LOPAC1280 library, primary screen (AID 687035; in the data active = inhibition above about 37%); conditions: Purified HCV NS3 helicase, Cy5-dT15 ssDNA binding fluorescence polarization; stronger effect = higher value; concentration not given here
# [8] = compounds altering Cy5-DNA-NS3h complex signal – biochemical, LOPAC1280, artefact control for HCV NS3 helicase inhibitor project (AID 687037); conditions: Cy5-DNA-NS3h complex fluorescence interference counterscreen
# [9] = compounds altering viability of human ES cells (AID 493140); conditions: human embryonic stem cell survival screen; stronger effect = higher value;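 also: cells exposed to compounds for four days before counting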
# [10] = P. berghei load reduction in hepatocytes – cell-based, HepG2, luciferase luminescence, HepG2 viability, primary screen (AID 624349; in the data active = parasite load remaining mostly below about 12%, no sharp cut-off; inactive = mostly above about 10%;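 also: 100% = mean of DMSO negative control wells on the same plate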); conditions: P. berghei liver stage in HepG2, luciferase luminescence, concentration not given here; parasite load remaining: stronger effect = lower value; viability: measured here: HepG2 viability without parasites
# [11] = MELAS cybrid and Rieske KO viability enhancers – cell-based, MELAS cybrids, Rieske KO mouse fibroblasts, CellTiter-Glo, primary screen (AID 1508586;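 active = mean z-score across replicates of 1.96 or higher in either the MELAS or the Rieske mutant cell line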;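 also: z relative to plate mean and SD of compound and empty wells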); conditions: low glucose
# [12] = compounds altering HSF1 focus formation in cells – imaging, Selleck Cancer Library (AID 1347162; in the data active = plate-normalised HSF1 focus index below about 0.46); conditions: human cells, HSF1 nuclear foci imaging, at 10 µM; SSMD: measured here: HSF1 foci SSMD mean; cell count: measured here: cell number; plate-normalised HSF1 focus index: stronger effect = lower value
# [13] = growth inhibition, single agent or in combination, cell-based, chromothripsis tumors, cisplatin or BGB combos (AID 1671449; in the data active = inhibition above about 80%;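 also: cells exposed for 96 hours; 0% = vehicle DMSO and 100% = killing by high DMSO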); conditions: LFS_MB_P medulloblastoma cells
# [14] = growth inhibition, single agent and combos, cell-based, chromothripsis tumors, cisplatin or BGB combos (AID 1671450; in the data active = inhibition above about 80%;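 also: cells exposed to compound for four days; 0% = vehicle DMSO and 100% = cell killing by high DMSO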); conditions: HDN33 neuroblastoma cells, stronger effect = higher value
# [15] = growth inhibition, single agents and combos, ICB984, cell-based, cisplatin or BGB combos, synergistic combos for chromothripsis tumors (AID 1671451); conditions: ICB984 medulloblastoma cells, drug combinations, stronger effect = higher value;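 also: cells exposed for 96 hours before readout; 0% = vehicle DMSO and 100% = killing by high DMSO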
# [16] = growth inhibition, single agents and combos, HTB85, cell-based, BGB or cisplatin IC20 combos, synergistic combos for chromothripsis tumors (AID 1671453; in the data active = inhibition above about 80%;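 also: cells exposed for 96 hours before readout; 0% = vehicle DMSO and 100% = high DMSO killing control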); conditions: HTB85 osteosarcoma cells, drug combinations, stronger effect = higher value
# [17] = growth inhibition, MDA-MB-436, cell-based, BGB or cisplatin combos, synergistic combos for chromothripsis tumors (AID 1671458); conditions: MDA-MB-436 breast carcinoma growth inhibition, drug combinations, stronger effect = higher value;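 also: cells exposed for 96 hours; 0% = vehicle DMSO and 100% = killing by high DMSO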
# [18] = BT084 cell growth, single and combined drugs, ICGC_MB145, cisplatin and BGB IC40 combos (AID 1671461; in the data active = inhibition above about 80%;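 also: cells exposed to drugs for 96 hours; 0% = vehicle DMSO and 100% = high DMSO full killing control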); conditions: BT084 medulloblastoma cells, drug combinations, stronger effect = higher value
# [19] = stronger effect = lower value, cell number ratio, induced over uninduced
# [20] = measured here: relative caspase fold change +Dox/-Dox
# [21] = measured here: total cells with miR-34 induction, stronger effect = lower value
# [22] = measured here: total cells without miR-34 induction
smiles,measurement,setting,value
COc1ccc(Br)cc1S(=O)(=O)NC(=O)/C=C/c1ccccc1Cc1ccc2ccccc2c1,remaining activity,[1],102% (inactive)
same,fold change,[2]; [19],1.05 (inactive) and 0.853 (inactive)
same,fold change,[2]; [20],1.89 and 2.15
same,cell count,[2]; [21],9590 and 8680
same,cell count,[2]; [22],9110 and 10200
same,outcome,[3],inactive
same,z-score,[4],0.395 (inactive) and 0.085 (inactive)
Clc1cccc(Nc2nnc(-c3ccccc3)c3ccccc23)c1,remaining activity,[1],100% (inactive)
same,fold change,[2]; [19],0.991 (inactive) and 0.925 (inactive)
same,fold change,[2]; [20],0.939 and 0.863
same,cell count,[2]; [21],1790 and 6180
same,cell count,[2]; [22],1810 and 6680
same,fold fluorescence,[5],8.57 [at 150.7 µM] (inactive)
same,z-score,[4],-1.22 (inactive)
COc1ccc(CCN(C)CCc2ccc(OC)c(OC)c2)cc1OC,period change,[6],0.045 h (inactive)
same,inhibition,[7],-1% (inactive)
same,fluorescence ratio (interference),[8],1 (inactive)
same,remaining activity,[1],104% (inactive)
same,fold change,[2]; [19],0.949 (inactive) and 0.925 (inactive) and 0.899 (inactive)
same,fold change,[2]; [20],1.08 and 1.5 and 0.778
same,cell count,[2]; [21],8830 and 6070 and 8850
same,cell count,[2]; [22],9310 and 6560 and 9840
same,fold fluorescence,[5],2.96 [at 139.1 µM] (inactive)
same,outcome,[3],inactive
same,z-score,[4],-0.285 (inactive) and -0.27 (inactive)
CCCCCCCC/C=C\CCCCCCCC(N)=O,survival,[9],102 (inactive)
same,remaining activity,[1],107% (inactive)
same,fold change,[2]; [19],0.955 (inactive) and 0.909 (inactive) and 1 (inactive)
same,fold change,[2]; [20],1.2 and 0.885 and 0.621
same,cell count,[2]; [21],5390 and 5900 and 8530
same,cell count,[2]; [22],5650 and 6490 and 8490
same,fold fluorescence,[5],4.91 (inactive)
same,z-score,[4],-0.84 (inactive)
CCCCCCCCCCCCC/C=C/[C@@H](O)[C@H](CO)NC(C)=O,survival,[9],95 (inactive)
same,remaining activity,[1],114% (inactive)
same,fold change,[2]; [19],0.919 (inactive) and 1.02 (inactive) and 0.95 (inactive)
same,fold change,[2]; [20],1.09 and 0.67 and 0.924
same,cell count,[2]; [21],5360 and 6170 and 8250
same,cell count,[2]; [22],5840 and 6040 and 8680
same,fold fluorescence,[5],5.52 (inactive)
same,z-score,[4],-1.23 (inactive)
CN(C(=O)CCCOc1ccc2[nH]c(=O)ccc2c1)C1CCCCC1,period change,[6],-0.015 h (inactive)
same,parasite load remaining,[10],30.5% (inactive)
same,viability,[10],71.5%
same,inhibition,[7],-1% (inactive)
same,fluorescence ratio (interference),[8],1 (inactive)
same,remaining activity,[1],117% (inactive)
same,fold change,[2]; [19],1.04 (inactive) and 0.982 (inactive) and 0.9 (inactive)
same,fold change,[2]; [20],2.05 and 0.725 and 1.16
same,cell count,[2]; [21],8910 and 7180 and 9490
same,cell count,[2]; [22],8530 and 7310 and 10500
same,outcome,[3],inactive
same,z-score,"[11]; MELAS cybrid survival, CellTiter-Glo 48 h, stronger effect = higher value",0.542 (inactive)
same,z-score,"[11]; Rieske KO mouse fibroblast survival, CellTiter-Glo 72 h",-0.471
same,z-score,[4],-0.385 (inactive) and 0.22 (inactive) and -0.02 (inactive)
COc1cc(/C=C(\C#N)C(N)=O)cc(CSc2nc3ccccc3s2)c1O,survival,[9],114 (inactive)
same,remaining activity,[1],115% (inactive)
same,fold change,[2]; [19],0.859 (inactive) and 0.896 (inactive)
same,fold change,[2]; [20],1.08 and 1.29
same,cell count,[2]; [21],4790 and 8180
same,cell count,[2]; [22],5570 and 9130
same,fold fluorescence,[5],9.44 [at 125.8 µM] (inactive)
same,z-score,[4],5.03 (active)
O=c1onc2cnc3ccccc3n12,period change,[6],0.13 h (inactive)
same,inhibition,[7],0% (inactive)
same,fluorescence ratio (interference),[8],1 (inactive)
same,remaining activity,[1],108% (inactive)
same,fold change,[2]; [19],1.09 (inactive) and 0.945 (inactive) and 0.946 (inactive)
same,fold change,[2]; [20],1.29 and 1.08 and 0.805
same,cell count,[2]; [21],8010 and 5220 and 7630
same,cell count,[2]; [22],7350 and 5530 and 8060
same,outcome,[3],inactive
same,z-score,[4],0.125 (inactive) and 0.635 (inactive)
CC(N)=NCc1cccc(CN)c1,period change,[6],-0.015 h (inactive)
same,remaining activity,[1],107% (inactive)
same,fold change,[2]; [19],1.05 (inactive) and 0.837 (inactive)
same,fold change,[2]; [20],1.01 and 0.692
same,cell count,[2]; [21],6210 and 7850
same,cell count,[2]; [22],5900 and 9380
same,fold fluorescence,[5],3.53 [at 282.1 µM] (inactive)
same,z-score,[4],0 (inactive)
COC(=O)c1c(C)[nH]c(C)c1C(=O)c1ccccc1Cc1ccccc1,period change,[6],0.045 h (inactive)
same,inhibition,[7],-1% (inactive)
same,fluorescence ratio (interference),[8],1 (inactive)
same,remaining activity,[1],110% (inactive)
same,fold change,[2]; [19],0.994 (inactive) and 1.2 (inactive) and 0.953 (inactive)
same,fold change,[2]; [20],0.778 and 0.775 and 0.777
same,cell count,[2]; [21],7970 and 5070 and 7630
same,cell count,[2]; [22],8020 and 4240 and 8010
same,fold fluorescence,[5],5.89 [at 143.9 µM] (inactive)
same,outcome,[3],inactive
same,z-score,[4],-0.58 (inactive) and -0.485 (inactive)
N.N.O=C(O)C1(C(=O)O)CCC1.[Pt],parasite load remaining,[10],105% (inactive) and 45.1% (inactive)
same,viability,[10],75.3% and 97.1%
same,remaining activity,[1],100% (inactive)
same,fold change,[2]; [19],0.91 (inactive) and 1.06 (inactive)
same,fold change,[2]; [20],1.49 and 3.05
same,cell count,[2]; [21],7500 and 6220
same,cell count,[2]; [22],8240 and 5890
same,SSMD,[12],2.09
same,cell count,[12],7840
same,plate-normalised HSF1 focus index,[12],1.08 (inactive)
same,z-score,[4],-0.15 (inactive)
same,inhibition,"[13]; at 0.5 µM, stronger effect = higher value",-25.8% (inactive) and -25% (inactive)
same,inhibition,"[13]; measured here: combination with BGB IC20, at 0.005 µM",-21.9% and -15.8%
same,inhibition,"[13]; measured here: combination with BGB IC40, at 0.005 µM",-33.4% and -11.2%
same,inhibition,"[13]; measured here: combination with BGB IC40, at 0.05 µM",-8.87% and -31.1%
same,inhibition,"[13]; measured here: combination with cisplatin, at 0.5 µM, stronger effect = higher value",-41.1% and -20.3%
same,inhibition,"[13]; measured here: combination with cisplatin, at 5 µM, stronger effect = higher value",-26.5% and -12.9%
same,inhibition,"[14]; BGB combo, at 5 µM",-9.54% and -0.176%
same,inhibition,[14]; at 0.5 µM,-16.9% (inactive) and -34.4% (inactive)
same,inhibition,"[14]; cisplatin combo, at 5 µM",-4.51% and -16.2%
same,inhibition,"[14]; measured here: with BGB IC20 combination, at 0.5 µM",-16.3% and -33.3%
same,inhibition,"[14]; measured here: with cisplatin IC20 combination, at 0.5 µM",7.01% and -41.5%
same,inhibition,"[14]; single agent, at 5 µM",-8.33% and -8.24%
same,inhibition,"[15]; BGB IC20 combo, at 0.005 µM",-23.8% and 9.43%
same,inhibition,"[15]; BGB IC40 combo, at 0.005 µM",-28.7% and -26%
same,inhibition,"[15]; BGB IC40 combo, at 0.05 µM",-33.8% and -31.4%
same,inhibition,[15]; at 0.5 µM,-17.7% (inactive) and -35.2% (inactive)
same,inhibition,"[15]; cisplatin combo, at 0.05 µM",-33.8% and -36.1%
same,inhibition,"[15]; cisplatin combo, at 0.5 µM",-26.5% and -43.2%
same,inhibition,"[15]; cisplatin combo, at 5 µM",-41.9% and -11%
same,inhibition,"[15]; measured here: 5 uM single agent, at 5 µM",-8.78% and -6.62%
same,inhibition,[16]; at 0.5 µM,-12.1% (inactive) and -29.4% (inactive)
same,inhibition,"[16]; measured here: with BGB IC20, at 0.5 µM",-30.4% and -34.9%
same,inhibition,"[16]; measured here: with BGB IC20, at 5 µM",11.7% and -2.3%
same,inhibition,"[16]; measured here: with cisplatin IC20, at 0.5 µM",2.42% and -41.2%
same,inhibition,"[16]; measured here: with cisplatin IC20, at 5 µM",0.587% and 34.7%
same,inhibition,"[16]; single agent, at 5 µM",-3.92% and 13.4%
same,inhibition,[17]; at 0.5 µM,-21.7% (inactive) and -6.11% (inactive)
same,inhibition,"[17]; measured here: BGB combination, at 0.5 µM",-33.8% and -15%
same,inhibition,"[17]; measured here: BGB combination, at 5 µM",3.84% and 2.53%
same,inhibition,"[17]; measured here: cisplatin combination, at 0.5 µM",-26.3% and -12.4%
same,inhibition,"[17]; measured here: cisplatin combination, at 5 µM",14% and 17.8%
same,inhibition,[18]; at 0.5 µM,-21% (inactive) and -15.1% (inactive)
same,inhibition,"[18]; cisplatin combination, at 0.5 µM",-2.17% and -35.9%
same,inhibition,"[18]; cisplatin combination, at 5 µM",-41.8% and -20.7%
same,inhibition,"[18]; measured here: BGB IC40 combination 0.05 uM, at 0.05 µM",-10.5% and -37.9%
same,inhibition,"[18]; single agent, at 5 µM",-52.9% and -21.2%
